Screening data from PubChem BioAssay.
Only some compounds are listed: those with a hit (about 3.2% of all), similar ones and a draw of the others.
15-hLO inh: inhibitors of human 15-lipoxygenase (ALOX15); AID 887; purified 15hLO-1, xylenol orange hydroperoxide absorbance; Potency, µM (series often up to 57.1 µM), for inactives: top-dose activity change, negative = inhibition, actives largely listed as inhibitors; 1.4% of 74,000 active; P16050; note: % is set by controls: 0 for no effect and ±100 for the full control effect; nearly all actives have a fitted effect of over 55% in size
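Purified human 15hLO-1 (40 nM final) in 25 mM Hepes pH 7.5, 0.01% Triton X-100 was preincubated with compound 15 min at room temperature, then reacted 6 min with 50 uM arachidonic acid; hydroperoxide detected by Fe-XO, 573/405 nm absorbance ratio.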
Tau fil binding: tau filament binding | P10636 | recombinant tau filaments, thioflavin S fluorescence, 15 h; filaments grown with octadecylsulfate alongside compound | Potency, µM (highest dose often 57.1 µM), without a hit: at the top dose activity change, negative = inhibition | 2% of 71,000 active | AID 596;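 note: % is set by controls: 0 for no effect and ±100 for the full control effect; actives lower thioflavin S fluorescence by blocking filaments or displacing dye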
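Recombinant tau protein (human, 1 uM final) plus 30 uM ODS in HEPES pH 7.4 with NaCl, DTT and thioflavine S. Compound present from the start; fluorescence at 510 nm after 15 h, 37 C.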
USP2a inhib: blocks human ubiquitin-specific protease USP2a; O75604; USP2a enzymatic assay, qHTS inhibition; Potency, µM (top dose mostly 38.3 µM), inactives show at the top dose activity change, negative = inhibition, most hits filed as inhibitors; 0.1% of 60,000 active; note: nearly all actives have a fitted effect of over 60% in size
Target sequence (O75604 whole entry, looked up): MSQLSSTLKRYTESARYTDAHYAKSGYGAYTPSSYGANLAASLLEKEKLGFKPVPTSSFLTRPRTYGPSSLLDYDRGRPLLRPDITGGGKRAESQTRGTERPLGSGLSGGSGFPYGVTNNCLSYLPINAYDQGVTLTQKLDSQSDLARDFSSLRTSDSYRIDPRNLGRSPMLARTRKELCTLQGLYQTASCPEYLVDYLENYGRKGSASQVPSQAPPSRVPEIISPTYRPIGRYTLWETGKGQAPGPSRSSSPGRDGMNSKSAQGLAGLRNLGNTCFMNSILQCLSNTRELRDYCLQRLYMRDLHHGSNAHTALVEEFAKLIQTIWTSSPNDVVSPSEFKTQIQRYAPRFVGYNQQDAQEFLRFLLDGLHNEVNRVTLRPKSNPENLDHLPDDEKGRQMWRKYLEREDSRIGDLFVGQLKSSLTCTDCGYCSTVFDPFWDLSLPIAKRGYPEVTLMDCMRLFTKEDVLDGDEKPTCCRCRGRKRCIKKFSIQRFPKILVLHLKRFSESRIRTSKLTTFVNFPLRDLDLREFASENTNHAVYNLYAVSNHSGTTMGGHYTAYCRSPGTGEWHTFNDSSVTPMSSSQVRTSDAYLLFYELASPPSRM
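Inhibition is measured in a cell-free coupled assay with 20 nM USP2 core, 20 nM Ub-PLA2 and 20 uM NBD C6-HPC, 2.5 h incubation. Activity normalized to NEM control.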
Hsp90 Hop PPI: changes Hsp90-Hop TPR2A binding signal, up or down; AID 595; Potency, µM (series often up to 57 µM), for the others: at the top dose activity change, negative = inhibition; AlphaScreen TPR2A-His6 binding biotin-Hsp90 C-terminal peptide; 0.44% of 71,000 active; active = well fitted curve in either direction with a large enough effect; inconclusive = small, poorly fitted or top-dose-only effect, or another doubt; note: % is set by controls: 0 for no effect and ±100 for the full control effect
Starred values were filed as active, the others as inactive; i = inactive; u = inconclusive; x = not tested or not shown; ! = a repeat was not active; [ ] = remark or other dose. Unless noted, calls come from the whole dose curve; as a rule, active = well fitted curve in the direction sought with a large enough effect; inconclusive = small, poorly fitted or top-dose-only effect, or another doubt; inactive = no such curve, though single readings can be large; an effect the other way counts as inactive or inconclusive. Potency is the fitted concentration of half-maximal effect.

SMILES | 15-hLO inh | Tau fil binding | USP2a inhib | Hsp90 Hop PPI
Cc1cccc(CNc2ncncc2-c2ccccc2C)c1 | 1% | 6% | 8% | 0%
CC1CCN(c2nc(-c3ccncc3)nc3ccccc23)CC1 | -8% | 5% | u | 5%
Cc1cc(C)c2c(n1)nn1c(N3CCN(c4ccccc4C)CC3)cc(C)nc21 | 3% | 3% | 9% | 2%
Cc1cc(NC(c2cccnc2)c2ccc3cccnc3c2O)no1 (configuration not stated) | 112% | -1% | 6% | 4µM*
N#CC1=C(N)N(c2ccccc2C#N)C2=C(C(=O)CCC2)C1c1ccsc1 (configuration not stated) | -13% | u | 28% | u
N#Cc1cccc(NC(=O)N2CC[C@@]3(CCCN(C(=O)c4cc(C(F)(F)F)cc(C(F)(F)F)c4)C3)C2)c1 | 30% | 8% | 120% | 1%
COc1ccc(CNc2ccnc(-c3c(C)noc3C)n2)c(OC)c1 | 25µM* | -10% | 60% | 3%
Cc1noc(C)c1-c1nccc(N(C)C)n1 | -16% | 8% | 42% | -2%
C=C1C(=O)C=C2CN(C(=O)c3ccccc3)[C@@](Cc3ccc(OC)cc3)(C(=O)OC)[C@@H]12 | x | 0% | x | -1%
Cc1cccc(CNc2nc(-c3ccoc3)nc3ccccc23)c1 | -12% | 16µM* | 5% | -6%
Cc1cnc(CNc2nc(-c3ccoc3)nc3ccccc23)cn1 | 8% | 0% | 100% | -11%
CN1CCN(c2nc(N3CCN(CCO)CC3)nc3ccccc23)CC1 | 1% | -10% | 0% | 1%
CCC(C)(C)n1nnnc1CN(Cc1ccco1)Cc1cc2cc3c(cc2[nH]c1=O)OCO3 | 0.0079µM* | 41% | 35% | -16%
c1ccc2c(c1)[nH]c1c(N3CCOCC3)ncnc12 | -4% | -1% | -6% | -3%
CCOC(=O)c1sc2nc(N3CCOCC3)c3c(c2c1N)CC(C)(C)N(C)C3 | -10% | 13µM* | 3% | -5%
CCc1ccc(C2CC(=O)N3CN(c4ccccc4)CSC3=C2C#N)cc1 (configuration not stated) | 2.5µM* | u | x | u
COc1ccccc1-c1nccc(NCc2cccs2)n1 | 10µM* | -23% | 43% | 1%
CCC(CC)c1nnc(NC(=O)c2c(-c3ccccc3)noc2C)s1 | -16% | -10% | x | 1%
O=C(Oc1ccccc1)N1CCC2(CC1)CCN(c1ccccc1)CC2 | -4% | -7% | 0% | -5%
C=CC[C@@H](C(=O)O)c1ccccc1 | 1%[11.4 µM] | 2%[11.4 µM] | x | -4%[11 µM]
COc1ccccc1-c1nccc(Nc2ccc(F)cc2)n1 | -17% | 16µM* | 87% | 3%
Nc1c(S(=O)(=O)O)cc(Nc2ccc(Nc3nc(Cl)nc(Nc4ccc(S(=O)(=O)O)cc4)n3)c(S(=O)(=O)O)c2)c2c1C(=O)c1ccccc1C2=O | u | -20% | 7.9µM* | u
COc1cc(C(Nc2ccc3c(c2)OCO3)C(=O)NC2CCCCC2)cc(OC)c1OC (configuration not stated) | 0.63µM* | -23% | 25% | u
CCOc1ccc2[nH]c(=O)c(CN(Cc3nnnn3Cc3ccco3)C3CCCCC3)cc2c1 | 3.2µM* | -2% | x | -14%
CCOCCCn1c(=N)c(C(=O)NCc2ccc3c(c2)OCO3)cc2c(=O)n3ccccc3nc21 | 5% | 5µM* | 17% | -4%
SMILES | 15-hLO inh | Tau fil binding | USP2a inhib | Hsp90 Hop PPI
CCOC(=O)C1CCCN(c2ccc(NC(=O)c3snc4c(=O)[nH]cnc34)cc2)C1 (configuration not stated) | 11% | 16µM* | 25% | -20%
CC(C)[C@@H](CC(=O)N[C@@H]1CCCC[C@H]1C(=O)N[C@H](CC(=O)N[C@@H](CCC(=O)O)CC(=O)O)Cc1c[nH]c2ccccc12)NC(=O)C[C@H](CO)NC(=O)[C@@H]1CCCC[C@H]1N | x | -3% | x | -6%
COc1ccc(Cn2c(C)nc3c(c2=O)c2nc4ccccc4nc2n3Cc2ccco2)cc1 | -23% | 2.5µM* | 40% | -7%
CN(c1cccc(NC(=O)Nc2cccc(Cl)c2)c1)S(C)(=O)=O | -8% | 6% | 12% | 1%
COc1ccccc1NC(=O)c1ccc(N)cc1 | 7% | -16% | 1% | -6%
CN/C=C1\C(=O)C(C)(C)Oc2ccc3ccc(=O)oc3c21 | 6% | -11% | x | -3%
CCCSc1nnc2nc3c(nn12)c1ccccc1n3C | 5% | 16µM* | x | -27%
CCOC(=O)C(C(=O)OCC)c1cc(Br)c2noc3c2c1C(=O)c1ccccc1-3 | -19% | 2µM* | 66% | u
O=c1c2ccccc2nnn1CSc1nnc(-c2cccnc2)n1-c1ccccc1F | 1% | 22% | 12% | -4%
Cn1c(=O)c(-c2cc(F)cc(F)c2)nc2cnc(Nc3ccccc3)nc21 | -2% | 6.3µM* | 134% | -20%
